Experimental data as given in PubChem BioAssay (NCI).
This is part of a sample that, as a whole, favours compounds with a hit. Of some 79,000 tested, about 15% had one in any assay. Calls of active or inactive are those of the source. Cut-off read from the data, not from the text of the source: active = growth inhibition above about 70%; inactive = the rest.

Columns and labels:
[1] = NCI Yeast Anticancer Drug Screen. Data for the rad50 strain (AID 155);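 note: 0% = growth of vehicle-only cultures of the same strain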; conditions: S. cerevisiae rad50 strain growth inhibition, stronger effect = higher value
Summary of the method: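 Growth of the mutant yeast was measured after compound exposure and referenced to vehicle-treated cultures.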

[2] = NCI Yeast Anticancer Drug Screen. Data for the mec2-1 strain (AID 157); conditions: S. cerevisiae mec2-1 strain, stronger effect = higher value
Summary of the method: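 Mutant yeast (mec2-1) grown with compound; growth inhibition relative to vehicle control reported.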

[3] = NCI Yeast Anticancer Drug Screen. Data for the sgs1 mgt1 strain (AID 161);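 note: 0% = growth of cultures given vehicle only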; conditions: S. cerevisiae sgs1 mgt1 strain, stronger effect = higher value
Summary of the method: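 Yeast cells carrying a defined DNA-repair defect were exposed to test compounds. Growth inhibition was measured relative to vehicle-treated controls.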

[4] = NCI Yeast Anticancer Drug Screen. Data for the cln2 rad14 strain (AID 165);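 note: 0% = growth equal to vehicle treated cultures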; conditions: S. cerevisiae cln2 rad14 strain, stronger effect = higher value
Summary of the method: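 Readout is yeast growth inhibition versus vehicle-treated controls, using a strain with cln2 and rad14 alterations exposed to compound.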

[5] = NCI Yeast Anticancer Drug Screen. Data for the bub3 strain (AID 167); conditions: S. cerevisiae bub3 mutant strain, stronger effect = higher value
Summary of the method: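 Whole-cell yeast assay. The mutant strain was incubated with compounds, and growth inhibition was determined by comparison with vehicle-treated cells.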

[6] = NCI Yeast Anticancer Drug Screen. Data for the mlh1 rad18 strain (AID 175); conditions: S. cerevisiae mlh1 rad18 strain growth inhibition, stronger effect = higher value
Summary of the method: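 Genetically defined yeast (DNA repair-deficient) exposed to compounds; growth inhibition determined relative to vehicle.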

[7] = at 5.0 µM (retest, dose inferred, filed as 0.5)
[8] = at 50.0 µM (retest, dose inferred, filed as 5.0)

Measured: growth inhibition

O=[N+]([O-])/C=C/c1ccc(Cl)cc1
inactive: [2]; [7] 59% | [3]; [7] 54% | [4]; [7] 19% | [5]; [7] 45%
active: [1]; [7] 79% | [1]; [8] 99% | [1]; at 50.0 µM 99% | [2]; [8] 100% | [2]; at 50.0 µM 99.8% | [3]; [8] 100% | [3]; at 50.0 µM 99.5% | [4]; [8] 99% | [4]; at 50.0 µM 99% | [5]; [8] 99% | [5]; at 50.0 µM 99.5% | [6]; [7] 80% | [6]; [8] 99% | [6]; at 50.0 µM 99.5%

CC(=O)O[C@H]1CCC2[C@@H]3CCC4Nc5oncc5C[C@]4(C)C3CC[C@@]21C (stereo not given in full)
active: [1]; [8] 81% | [2]; [8] 75% | [4]; [8] 73% | [4]; at 50.0 µM 70% | [6]; [8] 91% | [6]; at 50.0 µM 84.5%
inactive: [1]; [7] -6% | [1]; at 50.0 µM 51% | [2]; [7] 4% | [2]; at 50.0 µM 8.35% | [3]; [7] -3% | [3]; [8] 53% | [3]; at 50.0 µM 16.6% | [4]; [7] -10% | [5]; [7] -17% | [5]; [8] 68% | [5]; at 50.0 µM 17.9% | [6]; [7] 12%

CC1=C(CC/C(C)=C/CCC2(C)CCC([C@H](C)C(=O)O)OO2)C(C)(C)CCC1 (stereo not given in full) (tested in a mixture with another compound)
inactive: [1]; [7] 18% | [2]; [7] 39% | [3]; [7] 52% | [4]; [7] 46% | [5]; [7] 9% | [6]; [7] 51%
active: [1]; [8] 97% | [1]; at 50.0 µM 90.2% | [2]; [8] 97% | [2]; at 50.0 µM 93% | [3]; [8] 96% | [3]; at 50.0 µM 93% | [4]; [8] 97% | [4]; at 50.0 µM 90.5% | [5]; [8] 97% | [5]; at 50.0 µM 92.2% | [6]; [8] 96% | [6]; at 50.0 µM 91.3%

CCOC(=O)c1ccc(N=Cc2ccc(N(CCCl)CCCl)cc2C)cc1
active: [6]; [8] 73%
inactive: [1]; [7] -4% | [1]; [8] 15% | [1]; at 50.0 µM 49.5% | [2]; [7] 13% | [2]; [8] 22% | [2]; at 50.0 µM 16.4% | [3]; [7] 14% | [3]; [8] 39% | [3]; at 50.0 µM 67.7% | [4]; [7] -8% | [4]; [8] -15% | [4]; at 50.0 µM 5.3% | [5]; [7] -6% | [5]; [8] 2% | [5]; at 50.0 µM 17.2% | [6]; [7] 25% | [6]; at 50.0 µM 37.9%

CC1=NNC(=O)C1(Br)Br
active: [5]; [8] 75%
inactive: [1]; [7] -2% | [1]; [8] 21% | [1]; at 50.0 µM 8.7% | [2]; [7] -3% | [2]; [8] 9% | [2]; at 50.0 µM 11.9% | [3]; [7] 2% | [3]; [8] 16% | [3]; at 50.0 µM 14.2% | [4]; [7] 13% | [4]; [8] 31% | [4]; at 50.0 µM 69.6% | [5]; [7] 1% | [5]; at 50.0 µM 43.1% | [6]; [7] -13% | [6]; [8] -2% | [6]; at 50.0 µM -23.8%

C[CH2][Sn]([Br])([CH2]C)[c]1ccccc1CN(C)C
inactive: [1]; [7] 30% | [1]; at 50.0 µM 46.2% | [2]; [7] 23% | [2]; [8] 69% | [2]; at 50.0 µM 65.5% | [3]; [7] 9% | [4]; [7] 34% | [4]; [8] 53% | [5]; [7] 11% | [6]; [7] 22%
active: [1]; [8] 76% | [3]; [8] 77% | [3]; at 50.0 µM 87.8% | [4]; at 50.0 µM 71.2% | [5]; [8] 78% | [5]; at 50.0 µM 86.8% | [6]; [8] 79% | [6]; at 50.0 µM 86.7%

O=[N+]([O-])c1cc[n+]([O-])c2ccccc12
inactive: [2]; at 50.0 µM 53.9% | [3]; at 50.0 µM 54.9% | [5]; at 50.0 µM 49.5%
active: [1]; [7] 99% | [1]; [8] 98% | [1]; at 50.0 µM 99.2% | [2]; [7] 100% | [2]; [8] 99% | [3]; [7] 99% | [3]; [8] 99% | [4]; [7] 100% | [4]; [8] 100% | [4]; at 50.0 µM 99.3% | [5]; [7] 98% | [5]; [8] 99% | [6]; [7] 99% | [6]; [8] 99% | [6]; at 50.0 µM 98%

O=C(CBr)NC1CCCCC1
inactive: [1]; [7] 1% | [2]; [7] 4% | [3]; [7] 4% | [4]; [7] 2% | [4]; at 50.0 µM 60% | [5]; [7] 6% | [6]; [7] -2%
active: [1]; [8] 93% | [1]; at 50.0 µM 81% | [2]; [8] 94% | [2]; at 50.0 µM 90.6% | [3]; [8] 93% | [3]; at 50.0 µM 82.8% | [4]; [8] 91% | [5]; [8] 94% | [5]; at 50.0 µM 85.2% | [6]; [8] 96% | [6]; at 50.0 µM 93%

CCCCCc1cc(/C=C2/N=C(c3ccc[nH]3)C=C2OC)[nH]c1C
inactive: [1]; [7] 47% | [2]; [7] 49% | [4]; [7] 46%
active: [1]; [8] 77% | [1]; at 50.0 µM 83.9% | [2]; [8] 81% | [2]; at 50.0 µM 85.5% | [3]; [7] 75% | [3]; [8] 86% | [3]; at 50.0 µM 86.8% | [4]; [8] 81% | [4]; at 50.0 µM 84.3% | [5]; [7] 80% | [5]; [8] 79% | [5]; at 50.0 µM 83.8% | [6]; [7] 71% | [6]; [8] 77% | [6]; at 50.0 µM 84%

CCOC(=O)[C]1([Pb]([CH3])([CH3])[CH3])N=NC(C(=O)OC)=C1C(=O)OC (stereo not given)
inactive: [1]; [7] 6% | [1]; [8] 32% | [1]; at 50.0 µM 68.8% | [2]; [7] -1% | [2]; [8] -14% | [2]; at 50.0 µM -2.15% | [3]; [7] 2% | [3]; [8] 22% | [3]; at 50.0 µM 29.8% | [4]; [7] 4% | [4]; [8] 5% | [4]; at 50.0 µM 14.2% | [5]; [7] -2% | [5]; [8] 32% | [5]; at 50.0 µM 15.9% | [6]; [7] 1% | [6]; [8] -2% | [6]; at 50.0 µM 30.7%
